Assay outcomes from PubChem BioAssay.
Pf growth 48h: inhibits P. falciparum growth in the first generation, 48 h; AID 504832; Potency, µM (top dose mostly 28.7 µM), without a hit: top-dose activity change, negative = inhibition, most hits filed as inhibitors; 5.9% of 310,000 active; P. falciparum luciferase growth in erythrocytes, 48 h; also: potency is read from the fitted curve at half-maximal effect; % is scaled to controls: 0 for no effect and ±100 for the full control effect
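Here the parasites carry a stable luciferase gene and grow inside erythrocytes in Albumax-based RPMI medium with compound for one erythrocytic cycle. Activity is scored as loss of luminescent signal.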
LmPK inhibitor: LmPK (Leishmania mexicana) enzyme inhibition | 0.37% of 290,000 active | purified LmPK, Kinase-Glo ATP luminescence, 1 h | Q27686 | AID 1721 | Potency, µM (top dose mostly 57.5 µM), for inactives: top-dose activity change, negative = inhibition, most hits filed as inhibitors; also: potency is read from the fitted curve at half-maximal effect; % is scaled to controls: 0 for no effect and ±100 for the full control effect
Target sequence (Q27686 whole entry, looked up): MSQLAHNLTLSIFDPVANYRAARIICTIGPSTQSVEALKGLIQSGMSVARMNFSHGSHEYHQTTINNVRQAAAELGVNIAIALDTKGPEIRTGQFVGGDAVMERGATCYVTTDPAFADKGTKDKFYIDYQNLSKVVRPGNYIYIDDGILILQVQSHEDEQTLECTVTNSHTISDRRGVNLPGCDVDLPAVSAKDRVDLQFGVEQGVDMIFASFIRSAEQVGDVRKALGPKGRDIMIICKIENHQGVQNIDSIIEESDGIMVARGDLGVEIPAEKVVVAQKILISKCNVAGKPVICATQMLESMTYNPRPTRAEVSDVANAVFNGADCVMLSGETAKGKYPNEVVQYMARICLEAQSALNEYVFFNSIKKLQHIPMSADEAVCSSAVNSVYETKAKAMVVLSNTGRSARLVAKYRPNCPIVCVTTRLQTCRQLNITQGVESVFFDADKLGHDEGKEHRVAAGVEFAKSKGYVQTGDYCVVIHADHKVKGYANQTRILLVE
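Pyruvate kinase activity monitored as ATP production (luciferase luminescence). Conditions: 0.1 nM enzyme, 0.5 mM PEP, 0.1 mM ADP, 1 h, RT; normalized against uninhibited and no-enzyme wells.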
Shiga inhibitor: inhibitors of Shiga toxin in Vero cells | Vero cells, Shiga toxin protein synthesis inhibition reporter | inhibition, % at 38.7 µM | 9.2% of 290,000 active; in the data active = inhibition mostly above about 28%, no sharp cut-off; inactive = mostly below about 43%; also: 0% is about no effect
Cycloheximide cs: affects cycloheximide protein synthesis inhibition readout, counter-screen | 12% of 300,000 active | cell reporter, cycloheximide protein synthesis inhibition counterscreen | max response, %; in the data active = max response mostly above about 13%, no sharp cut-off; inactive = mostly below about 14%; also: read at 38.3 µM for the half of the compounds with a filed dose; 0% is about no effect
Pf growth 96h: P. falciparum growth inhibition at 96 hours. P. falciparum luciferase reporter growth, 96 h. Potency, µM (series often up to 28.7 µM), inactives show at the highest dose activity change, negative = inhibition, actives largely listed as inhibitors. 6.9% of 320,000 active. AID 504834; also: potency is read from the fitted curve at half-maximal effect; % is scaled to controls: 0 for no effect and ±100 for the full control effect
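Cell-based qHTS: luciferase-tagged P. falciparum in erythrocytes (2% hematocrit, 0.05% parasitemia final) incubated with compounds for 96 hours, 37 C, 5% CO2; luciferase detection reagent then added and luminescence measured.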
* = called active by the depositor; ? = inconclusive; . = not tested or not shown. The list is not random: actives were taken first. Their share in the collection is about 22%. Unless noted, calls follow the shape of the dose curve; as a rule, active = well fitted inhibition curve with a large enough effect; inconclusive = small, poorly fitted or top-dose-only effect, or another doubt; inactive = no such curve, though single readings can be large or run the other way.

SMILES	Pf growth 48h	LmPK inhibitor	Shiga inhibitor	Cycloheximide cs	Pf growth 96h
COc1ccc(NS(=O)(=O)c2cc(NC(=O)CC(C)(C)C)ccc2N2CCCC2)cc1	10.4µM*	.	.	.	13.1µM*
CCOC(=O)N1CCC(N2C(=O)c3ccccc3C2Nc2c(C)cccc2C)CC1 (stereo not given)	.	17.1%	-12.2	-8.2	?
COc1cccc(NC(=O)CCC2CCN(C(=O)c3scnc3C)CC2)c1	6.3%	-9.0%	-15.1	-4.5	49.5%
CC(C)OC(C)C	.	.	-10.6	-6.3	.
COC(=O)c1ccc(NS(=O)(=O)c2ccc(-c3cc(C)no3)s2)cc1	18.5%	7.3%	15.3	2.3	20.4%
O=C(CSc1nc2ccc(NC(=O)CSc3nnnn3-c3ccccc3)cc2s1)Nc1ccccc1	-25.6%	2.1%	-84.5	3.7	?
C/C(=N\NC(=O)c1nn(C)cc1Br)c1cccc(NC(=O)c2ccncc2)c1	15.6%	-8.1%	83.6*	50.4*	?
COc1ccc(OC)c(CNc2ccc3c(c2)nc(C)n3C)c1	-20.3%	-1.5%	31.7	9.4*	?
CC(C)(C)c1nnc(N/N=C/c2ccccc2)n(N)c1=O	-1.5%	1.9%	37.8	11.0*	0.6%
COc1ccc(CCNC(=S)Nc2ccc(S(=O)(=O)Nc3ncccn3)cc2)cc1OC	-3.9%	-11.4%	-1.7	-3.2	-14.1%
COc1cccc(C(=O)CN(C(=O)c2ccc(Cl)cc2Cl)N2C(=O)c3ccccc3C2=O)c1	-12.6%	-3.1%	0.7	13.1	-5.1%
CC1CCN(c2nncc3ccccc23)CC1	?	-0.7%	22.2	-2.1	6.57µM*
COC(=O)COc1ccc2c(=O)c(-c3ccccc3OC)coc2c1	-2.3%	10.3%	-1.4	-1.1	?
O=C(NCCCN1CCOCC1)C1Cc2c(ccc3ccccc23)O1 (stereo not given)	?	0.7%	24.3	6.4	29.4%
CC(NCCN(C)C)C(=O)C12CC3CC(CC(C3)C1)C2 (stereo not given)	?	1.8%	22.3	0.8	5.86µM*
CC(C)C(=O)Nc1cccc(NC(=O)CCN2C(=O)c3ccccc3S2(=O)=O)c1	?	3.2%	54.8	-3.0	12.8%
O=C(Nc1ccc(S(=O)(=O)Nc2cnc3ccccc3n2)cc1)c1ccc(Cl)c([N+](=O)[O-])c1	-8.9%	9.5%	-3.6	1.4	?
C[C@H](NC(=O)C1CC(=O)N(c2ccc3c(c2)OCO3)C1)C(=O)NC1CCCCC1 (stereo not given in full)	14.1%	-5.7%	-4.7	-2.4	21.1%
O=C(CSc1nnc(Cc2cc(=O)[nH]c(=O)[nH]2)n1-c1ccc(Cl)cc1)N1CCc2ccccc21	2.94µM*	2.1%	-5.1	-4.5	?
CCC(=O)NCCc1nc2cc(NC(=O)c3ccco3)ccc2n1C	92.6%	1.3%	44.0*	15.5*	?
CCOc1ccc(NC(=O)c2cccc3ccccc23)cc1	12.0%	-4.8%	36.6	18.1*	?
Cc1cc(C)c(C(=O)CN2C(=O)NC3(CCCCCC3)C2=O)cc1C	6.1%	-1.2%	40.8*	53.2*	62.4%
Cc1ccc(O)c(C(=O)c2cnc3c(c2)c(C)nn3C)c1	?	1.2%	3.0	4.4	8.28µM*
C=CCn1c(CSc2nc3ccccc3s2)nnc1SCC(=O)NCc1cccnc1	?	3.5%	-3.1	-4.8	28.2%
COCCNC(=S)NN=C1CCCCCC1	?	6.8%	25.2	8.1	3.4%
SMILES	Pf growth 48h	LmPK inhibitor	Shiga inhibitor	Cycloheximide cs	Pf growth 96h
CSC1CCCCC1(O)CSc1nc2c(cc1C#N)CCCC2 (stereo not given)	9.28µM*	-1.2%	8.8	10.3	54.6%
O=C(Cc1ccccc1)NC1CCSc2ccccc21 (stereo not given)	0.8%	-1.8%	-2.7	1.5	-27.2%
c1ccc(SCc2cn3cccnc3n2)nc1	0.0%	9.1%	12.7	13.7	-23.1%
Cc1nc2ccc(NC(=O)[C@@H](NC(=O)c3c(F)cccc3F)C(C)C)cc2s1	2.08µM*	.	.	.	?
O=C(Nc1ncccc1O)c1ccc(S(=O)(=O)Nc2ccccc2)cc1	0.828µM*	.	.	.	?
Cc1ccc(-c2csc(=Nc3cccnc3)n2CCCN2CCCC2=O)cc1C	?	-1.1%	-11.9	-3.3	11.7µM*
